This passage reports inhibition results from PubChem BioAssay AID2073 (Sanford-Burnham Center for Chemical Genomics, 2009).

Among all 290,000 compounds or so, about 570 (0.2%) were called active. Another 1% or so got no clear call; they are omitted. No stated cut-off is given here; in the data, active means inhibition mostly above about 51% (no sharp cut-off); inconclusive means no clear call, values can overlap the other calls; inactive means mostly below about 53%. For the sample, actives were picked, then their nearest neighbours and some compounds at random.

This assay deals with Voltage-dependent N-type calcium channel subunit alpha-1B (Homo sapiens) (UniProt Q00975). Kind of assay: inhibitors of Mint1-CaV2.2 protein interaction, biochemical, HTRF (AID 2073). Particulars: at 20 µM, stronger effect = higher value.
Chain of Voltage-dependent N-type calcium channel subunit alpha-1B (Homo sapiens) (Q00975 whole entry, looked up): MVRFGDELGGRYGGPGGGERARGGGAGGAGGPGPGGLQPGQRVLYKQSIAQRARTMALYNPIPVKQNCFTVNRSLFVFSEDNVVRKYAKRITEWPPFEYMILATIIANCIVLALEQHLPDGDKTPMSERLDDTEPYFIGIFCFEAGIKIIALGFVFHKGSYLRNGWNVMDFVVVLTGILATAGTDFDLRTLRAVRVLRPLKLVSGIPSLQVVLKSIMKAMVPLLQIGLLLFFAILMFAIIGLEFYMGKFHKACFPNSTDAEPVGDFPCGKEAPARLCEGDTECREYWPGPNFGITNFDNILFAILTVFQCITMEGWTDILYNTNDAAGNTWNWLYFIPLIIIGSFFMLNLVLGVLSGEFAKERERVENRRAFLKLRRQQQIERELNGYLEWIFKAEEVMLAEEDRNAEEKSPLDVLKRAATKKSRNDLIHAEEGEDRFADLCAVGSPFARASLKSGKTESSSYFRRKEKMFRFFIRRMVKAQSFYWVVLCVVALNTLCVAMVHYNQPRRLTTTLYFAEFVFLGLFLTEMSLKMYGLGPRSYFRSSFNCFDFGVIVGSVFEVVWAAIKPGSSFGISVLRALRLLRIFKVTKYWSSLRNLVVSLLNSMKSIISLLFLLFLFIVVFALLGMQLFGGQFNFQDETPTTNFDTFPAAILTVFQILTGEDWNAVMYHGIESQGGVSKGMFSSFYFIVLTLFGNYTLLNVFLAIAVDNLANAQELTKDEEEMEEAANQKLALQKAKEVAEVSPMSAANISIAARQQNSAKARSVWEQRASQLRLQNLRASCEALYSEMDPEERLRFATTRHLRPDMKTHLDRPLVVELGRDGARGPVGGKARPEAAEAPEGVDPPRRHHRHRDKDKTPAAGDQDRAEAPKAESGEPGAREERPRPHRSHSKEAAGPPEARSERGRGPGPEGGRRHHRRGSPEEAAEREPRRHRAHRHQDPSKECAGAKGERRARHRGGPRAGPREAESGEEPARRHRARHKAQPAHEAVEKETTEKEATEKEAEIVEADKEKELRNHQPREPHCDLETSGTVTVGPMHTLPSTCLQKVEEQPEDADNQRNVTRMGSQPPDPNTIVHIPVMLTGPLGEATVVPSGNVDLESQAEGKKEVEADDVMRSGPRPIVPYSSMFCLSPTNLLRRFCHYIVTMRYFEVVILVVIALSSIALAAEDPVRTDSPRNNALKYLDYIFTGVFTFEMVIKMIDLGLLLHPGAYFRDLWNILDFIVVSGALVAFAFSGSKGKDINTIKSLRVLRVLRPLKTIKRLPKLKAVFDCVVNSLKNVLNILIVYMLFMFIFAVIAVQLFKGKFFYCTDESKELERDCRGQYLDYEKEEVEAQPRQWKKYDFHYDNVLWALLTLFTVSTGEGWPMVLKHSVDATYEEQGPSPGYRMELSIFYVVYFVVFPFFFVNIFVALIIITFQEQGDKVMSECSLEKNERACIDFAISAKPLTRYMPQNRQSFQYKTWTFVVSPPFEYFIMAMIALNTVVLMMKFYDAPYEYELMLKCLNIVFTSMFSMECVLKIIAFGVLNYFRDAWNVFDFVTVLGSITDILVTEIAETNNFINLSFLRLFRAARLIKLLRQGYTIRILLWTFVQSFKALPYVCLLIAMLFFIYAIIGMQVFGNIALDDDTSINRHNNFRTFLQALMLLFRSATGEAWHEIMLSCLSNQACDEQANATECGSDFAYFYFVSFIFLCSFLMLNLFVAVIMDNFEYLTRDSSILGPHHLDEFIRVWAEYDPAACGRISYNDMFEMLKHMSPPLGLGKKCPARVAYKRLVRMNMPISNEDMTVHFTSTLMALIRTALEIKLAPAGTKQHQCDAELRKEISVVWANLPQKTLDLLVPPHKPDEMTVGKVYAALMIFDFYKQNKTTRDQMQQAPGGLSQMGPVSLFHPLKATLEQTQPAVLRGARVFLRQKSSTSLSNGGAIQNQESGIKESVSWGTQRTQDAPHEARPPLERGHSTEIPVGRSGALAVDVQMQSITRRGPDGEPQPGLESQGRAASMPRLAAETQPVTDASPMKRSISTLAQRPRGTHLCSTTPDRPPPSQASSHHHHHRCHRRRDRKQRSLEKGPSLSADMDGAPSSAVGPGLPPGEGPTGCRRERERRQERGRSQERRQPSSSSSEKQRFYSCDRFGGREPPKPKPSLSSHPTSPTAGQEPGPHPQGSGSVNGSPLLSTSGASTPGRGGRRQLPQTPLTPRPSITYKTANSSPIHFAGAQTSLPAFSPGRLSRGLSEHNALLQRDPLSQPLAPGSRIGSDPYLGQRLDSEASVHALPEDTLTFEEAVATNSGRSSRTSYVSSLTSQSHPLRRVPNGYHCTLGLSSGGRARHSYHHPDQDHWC
`CC1CC(C)CN(C(=O)c2ccc3c(c2NCCO)C(=O)c2ccccc2C3=O)C1` (configuration not stated): the inhibition was 59% (active). The result for `O=C(Nc1ccc(S(=O)(=O)Nc2nccs2)cc1)c1cccc(N2C(=O)c3ccccc3C2=O)c1` reads 49.1% (inactive); that for `CC(C)CC(NC(=O)c1ccccc1)C(=O)N/N=C/c1ccco1` (configuration not stated), 3.7% (inactive).

Take `O=C(N/N=C/c1ccc(O)cc1O)c1ccc(CN2C(=O)c3cccc4cccc2c34)cc1`: the inhibition was 69.5% (active).

For `CCCOc1ccc(/C=C2\SC(N)=NC2=O)cc1OC`, the inhibition is -3% (inactive). The result for `O=[N+]([O-])c1ccc(N/N=C/c2sc(N3CCOCC3)nc2-c2ccccc2)c(S(=O)(=O)Nc2ccc(Cl)cc2)c1` reads 67.1% (active); that for `CCOC(=O)c1sc2nc3c(SCC(=O)O)cc(C(=O)c4cc(F)ccc4O)cn3c(=O)c2c1C`, 18.6% (inactive); that for `C/C(=N\NC(N)=S)C1(C)CCCCC1`, 1.7% (inactive). The result for `COc1ccccc1NC(=O)C1=C(C)NC(=O)NC1c1ccccc1F` (configuration not stated) reads 6.4% (inactive); that for `COc1ccc(N=C2S/C(=C\c3ccc(OCC(=O)O)cc3)C(=O)N2CCc2c[nH]c3ccccc23)cc1`, 35.3% (inactive); that for `COc1ccc2cc(C(c3nnnn3C(C)(C)C)N3CCc4ccccc4C3)c(=O)[nH]c2c1` (configuration not stated), 33% (inactive). `O=C(CSc1nc2scc(-c3ccco3)c2c(=O)n1-c1ccccc1)NCC1CCCO1` (configuration not stated): the inhibition was 55% (active). Regarding `C[C@H]1[C@H](C)CC[C@]2(C(=O)O)CC[C@]3(C)C(=CC[C@@H]4[C@@]5(C)C[C@@H](O)[C@H](O)C(C)(C)[C@@H]5CC[C@]43C)[C@H]12`, the inhibition is 45.4% (inactive). The result for `CCOC(=O)N1CCN(C(=O)CSc2nc3c(cnn3-c3ccc(C)cc3)c(=O)[nH]2)CC1` reads 7.8% (inactive). As to `CCOC(=O)c1cn2nc(Oc3cccc(F)c3)ccc2n1`, the inhibition was 4.6% (inactive). The result for `NC(=O)c1ccc2nc(-c3ccccc3)c(-c3ccccc3)nc2c1` reads 4.7% (inactive); that for `C#CCOCCOCCOCCNc1nc(N2CCN(C(=O)[C@H](Cc3ccc(O)cc3)n3cc([C@@H](N)CC(C)C)nn3)CC2)nc(N2CCN(C(=O)[C@H](Cc3cc4ccccc4[nH]3)n3cc([C@@H](N)CC(C)C)nn3)CC2)n1`, 22.3% (inactive); that for `CCCCCC(=O)N(O)C1CC(=O)N(c2ccccc2)C1=O` (configuration not stated), 44.4% (inactive).

Consider `O=C1CCCC(=NCc2ccco2)C1`, for which the inhibition is -7.5% (inactive). The result for `Cc1ccc2cc(CN(C(=O)c3cccs3)c3ccccc3)c(=O)[nH]c2c1` reads 4.6% (inactive). Regarding `Cc1ccccc1C(=O)NC(C(N)=O)P(=O)(OC(C)C)OC(C)C` (configuration not stated), the inhibition was -2.5% (inactive).

For the molecule `Cc1nn(C)c(C)c1CS(=O)(=O)c1ccccc1`, the inhibition was -4% (inactive). In the case of `Cc1c(C#N)c(O)[nH]c(=O)c1N=Nc1ccc(S(N)(=O)=O)cc1`, the inhibition is 1.4% (inactive). Next, `O=C(Nc1cccc(Cl)c1)Nc1ccccc1C(=O)NCc1ccco1`: 3.4% (inactive). Take `O=C(CN1C2CCCC1CC(NC(=O)c1ccccc1)C2)Nc1ccccc1` (configuration not stated): the inhibition is 8.3% (inactive). On to `COc1cc2c(cc1NC(=S)NC(=O)/C=C/c1ccco1)oc1ccccc12`, for which the inhibition was 53.2% (active). Next, `CCn1cc(C(=O)Nc2ccc(F)c(F)c2)cn1`: 8.5% (inactive).
